Results filed as inconclusive are left out. The source made the active and inactive calls. Unless noted, calls come from the whole dose curve; as a rule, active = well fitted curve in the direction sought with a large enough effect; inconclusive = small, poorly fitted or top-dose-only effect, or another doubt; inactive = no such curve, though single readings can be large; an effect the other way counts as inactive or inconclusive.
Legend:
[1] = biological target: Lysosomal acid glucosylceramidase (Homo sapiens) (UniProt P04062); assay: Glucocerebrosidase-p2 (AID 348; in the data active = potency below about 10 µM; note: potency is the fitted concentration of half-maximal effect); conditions: purified GBA, blue fluorogenic substrate, 40 min
Chain of Lysosomal acid glucosylceramidase (Homo sapiens) (P04062 whole entry, looked up): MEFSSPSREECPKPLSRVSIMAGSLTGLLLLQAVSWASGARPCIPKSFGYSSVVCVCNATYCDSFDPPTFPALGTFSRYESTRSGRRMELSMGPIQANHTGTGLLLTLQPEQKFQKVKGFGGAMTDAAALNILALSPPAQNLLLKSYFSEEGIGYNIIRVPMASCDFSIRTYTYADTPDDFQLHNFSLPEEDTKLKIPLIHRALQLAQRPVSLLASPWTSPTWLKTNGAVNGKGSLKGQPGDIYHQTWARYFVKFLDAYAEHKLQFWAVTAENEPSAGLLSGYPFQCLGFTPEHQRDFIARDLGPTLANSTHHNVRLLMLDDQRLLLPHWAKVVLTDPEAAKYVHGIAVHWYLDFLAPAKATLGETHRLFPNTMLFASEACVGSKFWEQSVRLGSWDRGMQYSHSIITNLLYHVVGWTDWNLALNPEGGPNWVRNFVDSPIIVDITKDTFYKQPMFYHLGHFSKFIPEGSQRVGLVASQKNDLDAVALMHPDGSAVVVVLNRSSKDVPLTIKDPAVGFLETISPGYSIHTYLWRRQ
Procedure, shortened: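 Compounds titrated from 0.6 nM upwards against 0.2 nM enzyme in pH 5.9 citric acid/KH2PO4, taurocholate, tween-20; blue fluorogenic substrate 80 uM, 40 min room temperature, stopped and read Ex 365/Em 440 for AC50.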

[2] = AP1 Signaling Pathway (AID 357; active = well fitted curve in either direction with a large enough effect, not every such curve was filed as active;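 note: ME-180 reporter cells stimulated with EGF at its EC50 level; % is set by controls: 0 for no effect and ±100 for the full control effect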); conditions: ME-180 AP-1-bla reporter, EGF-induced, beta-lactamase ratio, 5 h; at 7.69 µM (top of the series) unless noted
Procedure, shortened: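 Titration-series screen for positive or negative modulators of EC50 EGF-induced signaling in ME-180 cells carrying an AP-1-driven beta-lactamase reporter. After 5 hours at 37 degrees Celsius, CCF4 460nm/530nm emission ratio gave %Activity; AC50 values derived.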

[3] = biological target: Cytochrome P450 1A2 (Homo sapiens) (UniProt P05177); assay: p450-cyp1a2 (AID 410; calls by dose curve; note: potency is the fitted concentration of half-maximal effect); conditions: recombinant CYP1A2, luciferin-ME demethylation, luminescence; series mostly up to 57 µM
Chain of Cytochrome P450 1A2 (Homo sapiens) (P05177 whole entry, looked up): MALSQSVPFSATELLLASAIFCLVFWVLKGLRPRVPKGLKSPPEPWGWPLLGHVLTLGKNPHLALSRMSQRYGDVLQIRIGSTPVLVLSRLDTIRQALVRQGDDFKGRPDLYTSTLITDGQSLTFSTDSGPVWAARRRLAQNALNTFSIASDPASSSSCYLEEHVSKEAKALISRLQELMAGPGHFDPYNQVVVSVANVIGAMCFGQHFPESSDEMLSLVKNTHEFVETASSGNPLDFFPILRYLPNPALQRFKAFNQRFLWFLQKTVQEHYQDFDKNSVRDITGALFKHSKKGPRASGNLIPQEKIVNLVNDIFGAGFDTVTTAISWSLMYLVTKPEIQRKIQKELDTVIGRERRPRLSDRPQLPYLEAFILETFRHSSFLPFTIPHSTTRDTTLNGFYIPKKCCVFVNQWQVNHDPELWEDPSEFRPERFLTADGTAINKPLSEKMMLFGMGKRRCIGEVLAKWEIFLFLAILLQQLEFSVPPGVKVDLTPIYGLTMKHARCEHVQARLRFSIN
Procedure, shortened: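 20nM CYP1A2 with 100uM Luciferin-ME (at Km) in 100mM KPO4; compound preincubated 10 min, NADPH regeneration added, 60 min at room temperature. Luciferin quantified by luminescence after detection reagent; normalized to 57 uM furafylline.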

[4] = NFAT Signaling Pathway (AID 444; active = well fitted curve in either direction with a large enough effect, not every such curve was filed as active;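 note: carbachol stimulus at about its EC50 of 1 µM final; % is set by controls: 0 for no effect and ±100 for the full control effect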); conditions: Jurkat NFAT-bla M1, carbachol, beta-lactamase ratio, 5 h; at 7.69 µM (top of the series) unless noted
Procedure, shortened: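 Read-out: CCF4 FRET ratio (460 nm/530 nm) after 1 h RT dye loading, used for %activity and AC50 from titration series. Cells: Jurkat NFAT-β-lactamase/M1 line, treated with compound plus 1 uM carbachol for 5 h, 37 °C.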

[5] = Stat Signaling Pathway (AID 446; active = well fitted curve in either direction with a large enough effect, not every such curve was filed as active;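 note: ME-180 cervical cancer cells given 40 pM IL-6 alongside compound; SIE-controlled beta-lactamase reporter measured as 460/530 nm FRET emission ratio; % is set by controls: 0 for no effect and ±100 for the full control effect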); conditions: ME-180 SIE beta-lactamase reporter, IL-6 stimulated, 5 h; at 7.69 µM (top of the series) unless noted
Procedure, shortened: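 ME-180 cells carrying a SIE-driven beta-lactamase reporter are stimulated with 40 pM IL-6 for 5 h at 37C in the presence of compound. The 460/530 nm FRET substrate ratio is read after 2.5 h at RT. Data are normalised to 300 pM IL-6 and to 125 nM JAK inhibitor controls.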

[6] = biological target: Glucocorticoid receptor (Homo sapiens) (UniProt P04150); assay: GR-GFP Redistribution (AID 450;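 active = compounds whose dose series gives a full or clear partial fitted curve of increased nuclear translocation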; note: potency is the fitted concentration of half-maximal effect); conditions: U2OS GR-GFP nuclear translocation, laser cytometry, 2 h
Chain of Glucocorticoid receptor (Homo sapiens) (P04150 whole entry, looked up, the tested form may be a part): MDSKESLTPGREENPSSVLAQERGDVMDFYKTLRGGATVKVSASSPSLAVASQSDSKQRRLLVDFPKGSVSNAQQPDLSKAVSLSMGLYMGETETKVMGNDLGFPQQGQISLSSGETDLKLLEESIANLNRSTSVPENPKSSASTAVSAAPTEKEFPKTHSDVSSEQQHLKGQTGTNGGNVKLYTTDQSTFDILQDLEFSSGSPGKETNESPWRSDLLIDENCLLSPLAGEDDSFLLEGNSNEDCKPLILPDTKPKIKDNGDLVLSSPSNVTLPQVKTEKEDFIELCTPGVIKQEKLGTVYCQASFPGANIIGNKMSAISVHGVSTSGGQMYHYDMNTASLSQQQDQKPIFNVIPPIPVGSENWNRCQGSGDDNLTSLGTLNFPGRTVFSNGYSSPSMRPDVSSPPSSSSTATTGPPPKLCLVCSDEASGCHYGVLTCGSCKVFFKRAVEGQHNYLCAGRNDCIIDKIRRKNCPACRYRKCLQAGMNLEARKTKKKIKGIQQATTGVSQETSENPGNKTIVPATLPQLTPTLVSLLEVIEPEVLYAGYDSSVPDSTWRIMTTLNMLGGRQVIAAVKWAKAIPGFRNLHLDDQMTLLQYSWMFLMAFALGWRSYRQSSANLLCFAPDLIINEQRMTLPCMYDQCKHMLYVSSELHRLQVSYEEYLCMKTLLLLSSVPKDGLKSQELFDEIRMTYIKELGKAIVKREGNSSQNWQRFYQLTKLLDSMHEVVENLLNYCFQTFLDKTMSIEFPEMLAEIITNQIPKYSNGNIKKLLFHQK

[7] = biological target: Glucocorticoid receptor (Homo sapiens) (UniProt P04150); assay: GR-EFC Redistribution (AID 451; calls by dose curve; note: potency is the fitted concentration of half-maximal effect); conditions: CHO-K1 GR-EFC translocation, beta-gal luminescence, 2 h
Procedure, shortened: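 Translocation of GR-ED fusion to nuclear EA restores b-gal, read by luminescence after 1 h room-temperature detection. Engineered CHO-K1 biosensor cells, 1,000/well, exposed 2 h at 37 C to titrations up to 46 uM final.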

[8] = biological target: Mitogen-activated protein kinase 10 (Mus musculus) (UniProt Q61831); assay: JNK3 AlphaScreen Assay (AID 530; active = well fitted curve in either direction with a large enough effect, not every such curve was filed as active;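 note: kinase came from lysate of stimulated human HepG2 cells; signal reports phosphorylation of biotinylated GST-cJun 1-79 at Ser73 with 10 µM ATP; % is set by controls: 0 for no effect and ±100 for the full control effect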); conditions: JNK3 lysate, c-Jun phosphorylation; series mostly up to 57.1 µM
Procedure, shortened: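 Compound titrations were preincubated 15 minutes at room temperature with substrate, antibody and pre-activated JNK3-containing HepG2 lysate. Reactions were started with 10 uM ATP and stopped with EDTA-containing bead buffer for AlphaScreen detection.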

[9] = biological target: 3',5'-cyclic-AMP phosphodiesterase 4B (Homo sapiens) (UniProt Q07343); assay: qHTS Assay for Inhibitors of PDE-IV (AID 607; active = well fitted activation curve with a large enough effect in the main read-out, with a control signal flat, not every such curve was filed as active; note: % of control where 0% means no effect); conditions: HEK293 ACTOne CNG channel cells, membrane potential fluorescence; series mostly up to 22.9 µM
Chain of 3',5'-cyclic-AMP phosphodiesterase 4B (Homo sapiens) (Q07343 whole entry, looked up): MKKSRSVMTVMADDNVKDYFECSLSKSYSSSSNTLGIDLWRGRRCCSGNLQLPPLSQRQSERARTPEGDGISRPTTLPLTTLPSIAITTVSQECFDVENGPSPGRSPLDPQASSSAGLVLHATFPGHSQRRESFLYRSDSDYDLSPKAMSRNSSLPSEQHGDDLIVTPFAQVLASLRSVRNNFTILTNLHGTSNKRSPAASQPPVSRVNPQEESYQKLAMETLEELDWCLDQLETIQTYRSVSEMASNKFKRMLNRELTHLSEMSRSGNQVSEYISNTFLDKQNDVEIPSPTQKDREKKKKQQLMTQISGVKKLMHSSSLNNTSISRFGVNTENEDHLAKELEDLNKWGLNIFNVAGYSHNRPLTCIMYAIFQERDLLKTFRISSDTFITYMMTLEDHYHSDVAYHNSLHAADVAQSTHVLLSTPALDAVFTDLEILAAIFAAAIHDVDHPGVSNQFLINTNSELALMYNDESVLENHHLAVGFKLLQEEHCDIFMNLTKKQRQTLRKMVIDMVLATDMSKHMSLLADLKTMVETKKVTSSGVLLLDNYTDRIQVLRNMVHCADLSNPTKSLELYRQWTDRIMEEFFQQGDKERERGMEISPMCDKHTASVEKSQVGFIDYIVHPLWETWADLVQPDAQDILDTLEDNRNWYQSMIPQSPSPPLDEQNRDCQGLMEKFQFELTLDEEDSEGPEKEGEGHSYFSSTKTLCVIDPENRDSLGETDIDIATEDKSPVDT
Procedure, shortened: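 HEK293 ACTOne cells with CNG channel (1000/well), endogenous PDE4; membrane potential dye, compounds up to 22.9 uM final. Fluorescence Ex 535/Em 590; RO 20-1724 (100 uM final) as reference.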

[10] = biological target: Cytochrome P450 3A4 (Homo sapiens) (UniProt P08684); assay: qHTS Assay for Activators of Cytochrome P450 3A4 (AID 885); conditions: recombinant CYP3A4, Luciferin-PPXE luminescence, 60 min; series mostly up to 57.1 µM; note: nearly all actives have a fitted effect of over 65% in size
Chain of Cytochrome P450 3A4 (Homo sapiens) (P08684 whole entry, looked up): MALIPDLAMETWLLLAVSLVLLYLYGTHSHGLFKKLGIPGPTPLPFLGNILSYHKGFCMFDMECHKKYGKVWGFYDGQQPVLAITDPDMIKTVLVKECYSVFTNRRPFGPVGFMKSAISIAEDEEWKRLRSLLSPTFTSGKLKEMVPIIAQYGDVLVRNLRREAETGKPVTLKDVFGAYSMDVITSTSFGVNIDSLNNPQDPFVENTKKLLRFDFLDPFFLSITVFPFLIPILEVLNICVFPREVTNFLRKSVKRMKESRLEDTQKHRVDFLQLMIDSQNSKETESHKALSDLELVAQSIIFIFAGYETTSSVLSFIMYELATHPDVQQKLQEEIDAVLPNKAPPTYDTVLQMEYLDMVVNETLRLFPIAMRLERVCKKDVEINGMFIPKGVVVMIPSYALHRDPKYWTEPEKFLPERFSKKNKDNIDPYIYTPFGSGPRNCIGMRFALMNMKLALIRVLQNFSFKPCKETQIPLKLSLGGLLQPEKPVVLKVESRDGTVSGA
Procedure, shortened: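 Human CYP3A4 (20 nM) with Luciferin-PPXE at 25 uM (its KM) in 200 mM KPO4; 10 min compound preincubation, then NADPH regeneration and 60 min reaction at RT. Luciferin read by luminescence; normalized to 57 uM ketoconazole full inhibition.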

[11] = biological target: Dual specificity protein kinase CLK4 (Homo sapiens) (UniProt Q9HAZ1); assay: qHTS Assay for Inhibitors of CDC-like Kinase 4 (Kinase-Glo Assay) (AID 1770); conditions: recombinant Clk4, Kinase-Glo ATP depletion luminescence; series mostly up to 66.7 µM; note: nearly all actives have a fitted effect of over 65% in size; note: potency is the fitted concentration of half-maximal effect
Chain of Dual specificity protein kinase CLK4 (Homo sapiens) (Q9HAZ1 whole entry, looked up): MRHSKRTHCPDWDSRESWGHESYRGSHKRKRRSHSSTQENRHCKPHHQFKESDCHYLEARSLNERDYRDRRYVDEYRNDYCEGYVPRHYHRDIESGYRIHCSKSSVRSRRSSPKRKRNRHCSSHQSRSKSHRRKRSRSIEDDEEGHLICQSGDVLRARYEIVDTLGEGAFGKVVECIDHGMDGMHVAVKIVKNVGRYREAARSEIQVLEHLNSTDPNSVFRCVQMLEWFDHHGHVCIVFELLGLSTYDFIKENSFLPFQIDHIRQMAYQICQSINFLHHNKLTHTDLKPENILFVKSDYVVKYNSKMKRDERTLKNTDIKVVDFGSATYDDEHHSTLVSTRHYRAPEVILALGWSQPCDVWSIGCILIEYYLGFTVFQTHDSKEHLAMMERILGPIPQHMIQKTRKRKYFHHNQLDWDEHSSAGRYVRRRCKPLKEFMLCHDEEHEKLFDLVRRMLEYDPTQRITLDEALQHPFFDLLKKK
Procedure, shortened: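 Recombinant human Clk4 (25 nM) phosphorylated RS repeat peptide (100 uM) with 1 uM ATP in Tris pH 7.5/MgCl2/EGTA/DTT/Triton buffer for 4.5 h at room temperature. Residual ATP was quantified by Kinase-Glo luciferase luminescence.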

[12] = biological target: Dual specificity protein kinase CLK4 (Homo sapiens) (UniProt Q9HAZ1); assay: qHTS Assay for Inhibitors of CDC-like Kinase 4 (ADP-Glo Assay) (AID 1771); conditions: recombinant CLK4, ADP-Glo luminescence; series mostly up to 80 µM; note: nearly all actives have a fitted effect of over 70% in size; note: potency is the fitted concentration of half-maximal effect
Procedure, shortened: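 25 nM Clk4 with 100 uM RS repeat peptide and 1 uM ATP (final) in buffer with 2 mM MgCl2, 0.5 mM EGTA, 2.5 mM DTT, 0.01% Triton X-100; 1 h at room temperature; ADP-Glo luminescence for ADP formed.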

[13] = biological target: Dual specificity protein kinase CLK4 (Homo sapiens) (UniProt Q9HAZ1); assay: qHTS Assay for Inhibitors of CDC-like Kinase 4 (ADP-FP Assay) (AID 1795); conditions: Transcreener ADP fluorescence polarization; series mostly up to 50 µM; note: nearly all actives have a fitted effect of over 60% in size; note: potency is the fitted concentration of half-maximal effect
Procedure, shortened: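 Recombinant human Clk4 (6.25 nM) phosphorylated RS repeat peptide (100 uM) with 1 uM ATP in Tris pH 7.5/MgCl2/EGTA/DTT/Triton buffer for one hour. ADP was quantified by Transcreener competitive fluorescence polarization against an ADP calibration curve.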

[14] = biological target: Ubiquitin carboxyl-terminal hydrolase 1 (Homo sapiens) (UniProt O94782); assay: Inhibitors of USP1/UAF1: Pilot qHTS (AID 504865); conditions: purified USP1/UAF1, Ub-rhodamine cleavage fluorescence; series mostly up to 54.9 µM;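 note: rhodamine fluorescence freed from ubiquitin-rhodamine substrate followed over time; top concentration of the series differs between compounds; % is set by controls: 0 for no effect and ±100 for the full control effect; nearly all actives have a fitted effect of over 35% in size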
Chain of Ubiquitin carboxyl-terminal hydrolase 1 (Homo sapiens) (O94782 whole entry, looked up): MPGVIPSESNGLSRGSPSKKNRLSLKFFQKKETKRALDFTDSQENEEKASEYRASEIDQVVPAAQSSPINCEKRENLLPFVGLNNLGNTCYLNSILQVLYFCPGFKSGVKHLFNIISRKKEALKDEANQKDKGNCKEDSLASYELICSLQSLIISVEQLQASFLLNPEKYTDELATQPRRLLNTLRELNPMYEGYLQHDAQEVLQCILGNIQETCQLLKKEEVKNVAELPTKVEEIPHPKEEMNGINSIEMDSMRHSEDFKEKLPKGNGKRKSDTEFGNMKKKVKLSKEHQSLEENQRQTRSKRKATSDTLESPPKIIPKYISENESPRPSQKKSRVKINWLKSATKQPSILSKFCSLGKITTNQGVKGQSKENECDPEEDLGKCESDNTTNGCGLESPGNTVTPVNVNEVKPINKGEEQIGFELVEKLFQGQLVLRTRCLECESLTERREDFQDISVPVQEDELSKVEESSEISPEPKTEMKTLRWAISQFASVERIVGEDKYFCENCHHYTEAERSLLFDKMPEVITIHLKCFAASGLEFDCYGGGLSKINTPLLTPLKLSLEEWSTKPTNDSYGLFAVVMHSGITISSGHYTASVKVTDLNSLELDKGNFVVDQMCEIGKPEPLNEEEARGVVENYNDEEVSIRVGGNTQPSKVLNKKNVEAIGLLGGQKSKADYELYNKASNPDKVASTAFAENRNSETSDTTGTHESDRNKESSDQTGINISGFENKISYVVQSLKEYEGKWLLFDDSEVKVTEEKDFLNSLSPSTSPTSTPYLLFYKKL
Procedure, shortened: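 USP1/UAF1 complex (1nM) preincubated with compound 15 min at room temperature, then Ub-Rho substrate (150nM final) added. Fluorescence read kinetically at 480/540 nm, 6 reads every 60 seconds. Buffer: 50mM HEPES pH 7.8, 0.5mM EDTA, 0.1 mg/ml BSA, 1mM TCEP, 0.01% Tween-20.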

[15] = Primary qHTS for small molecule stabilizers of the endoplasmic reticulum resident proteome: Secreted ER Calcium Modulated Protein (SERCaMP) assay (AID 1508630); conditions: SH-SY5Y GLuc-SERCaMP (Gaussia luciferase released on ER calcium loss) secretion, thapsigargin, luminescence; series mostly up to 38.4 µM; note: % is set by controls: 0 for no effect and ±100 for the full control effect
Procedure, shortened: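 GLuc-SERCaMP-expressing SH-SY5Y cells, pretreated 16 h with compound, are challenged with thapsigargin to empty ER calcium stores; after 4 h, coelenterazine is added directly to the medium and luminescence is imaged.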

COc1ccc(-n2c(=O)c(-c3cc(F)cc(F)c3)nc3cncnc32)cc1
inactive: Potency [1] > 11.4 µM | activity change, negative = inhibition [2] -5% | activity change, negative = inhibition [4] -16% | activity, negative = inhibition [5] 6.92% | Potency [6] > 9.22 µM | Potency [7] > 46 µM | Potency [8] | Potency [9] | Potency [10] | Potency [11] | Potency [12] | Potency [13] | Potency [14] | outcome [15]
active: Potency [3] 12.6 µM

CN(C)C(=O)c1ccc(-c2nccc(Nc3ccc(F)cc3)n2)cc1
inactive: Potency [1] > 11.4 µM | activity change, negative = inhibition [2] -14.3% | activity change, negative = inhibition [4] -12.1% | activity, negative = inhibition [5] -4.15% | Potency [6] > 46 µM | Potency [7] > 46 µM | Potency [8] | Potency [9] | Potency [10] | Potency [11] | Potency [12] | Potency [13] | Potency [14] | outcome [15]
active: Potency [3] 6.31 µM

CS(=O)(=O)Nc1cccc(-c2cc(NCc3cccs3)ncn2)c1
inactive: Potency [1] > 11.4 µM | activity change, negative = inhibition [2] -14.7% | activity change, negative = inhibition [4] -3.98% | activity, negative = inhibition [5] -1.82% | Potency [6] > 46 µM | Potency [7] > 46 µM | Potency [8] | Potency [9] | Potency [10] | Potency [14] | outcome [15]
active: Potency [3] 6.31 µM | Potency [11] 10 µM | Potency [12] 12.6 µM | Potency [13] 12.6 µM

CNc1nc(-c2ccccc2C)nc2ccccc12
inactive: activity change, negative = inhibition [2] 8.12% | activity change, negative = inhibition [4] 3.1% | activity, negative = inhibition [5] 9% | Potency [6] > 46 µM | Potency [7] > 46 µM | Potency [8] | Potency [9] | Potency [10] | Potency [14] | outcome [15]
active: Potency [1] 8.72 µM | Potency [3] 0.501 µM | Potency [11] 12.6 µM | Potency [12] 12.6 µM | Potency [13] 14.1 µM

COCCn1c(=O)cnc2cnc(Oc3cccc(Cl)c3)nc21
inactive: Potency [1] > 11.4 µM | activity change, negative = inhibition [2] 1.86% | activity change, negative = inhibition [4] 2.09% | activity, negative = inhibition [5] -13.2% | Potency [6] > 9.22 µM | Potency [7] > 46 µM | Potency [8] | Potency [9] | Potency [10] | Potency [11] | Potency [12] | Potency [13] | Potency [14] | outcome [15]
active: Potency [3] 3.16 µM

CNc1ccnc(-c2ccccc2C)n1
inactive: Potency [1] > 11.4 µM | activity change, negative = inhibition [2] 0.123% | activity change, negative = inhibition [4] 13% | activity, negative = inhibition [5] 6.43% | Potency [6] > 46 µM | Potency [7] > 46 µM | Potency [8] | Potency [9] | Potency [10] | Potency [11] | Potency [12] | Potency [13] | Potency [14] | outcome [15]
active: Potency [3] 5.01 µM

Source: PubChem BioAssay (NCATS)
